# A selection: hits, their analogues and other compounds. The true share with any hit is near 0.93%.
# CDC25B CDK2 inh = human CDC25B-CDK2/CyclinA binding inhibition. P30305+P24941. AID 1259370. 0.72% of 94,000 active. z-score (test concentration not listed). HTRF CDC25B-CDK2/CyclinA binding, anti-His/anti-Flag; active compounds read high; in the data active = z-score above about 3.2
# TAR Tat displ = HIV-1 TAR-Tat binding disruption; HIV-1 TAR RNA, Tat peptide displacement FRET; active compounds read high; z-score (no concentration beside the values); 0.6% of 100,000 active; AID 1259389; active = z-score of 3 or more in at least 2 runs
# Active calls of the source: *; / = no result shown.
SMILES,CDC25B CDK2 inh,TAR Tat displ
Cn1nc(-c2ccccc2F)c2cc(C(=O)N3CCC4(CC3)OCCO4)sc21,-1.7,/
CCOc1cc(C2SCC(=O)Nc3c2c(C)nn3-c2nc3ccccc3s2)ccc1O (configuration not stated),-1.1,0.69
CN(C)[C@@H]1C(=O)C(C(N)=O)=C(O)[C@@]2(O)C(=O)C3=C(O)c4c(O)cccc4[C@@](C)(O)[C@H]3[C@H](O)[C@@H]12,/,22*
Cc1nn(-c2ccc(F)cc2)c2c1C(c1ccc(Cl)cc1)SCC(=O)N2 (configuration not stated),-1.7,0.98
COc1ccc(CC2NCCc3cc(OC)c(OC)cc32)cc1OC (configuration not stated),-0.3,37*
CCN(CC)c1ccc(C2SCC(=O)Nc3c2c(C)nn3-c2ccc(F)cc2)cc1 (configuration not stated),-3.4,-0.45
COc1ccc(CCNC2(C#N)CCCCC2)cc1OC,-0.88,/
COc1cc2c3c(c1O)-c1c(cccc1OC)CC3N(C)CC2 (configuration not stated),-0.03,-11
Fc1ccccc1CNCCc1c[nH]c2ccccc12,2.3,0.3
Cc1ccc(C2SCC(=O)Nc3c2c(C)nn3-c2nc(C)cc(C)n2)c(C)c1 (configuration not stated),-0.12,0.71
CC(=O)OC[C@]12CCC(C)=C[C@H]1O[C@@H]1[C@H](O)[C@@H](OC(C)=O)[C@@]2(C)[C@@]12CO2,/,1.7
O=S(=O)(NCC(c1ccccc1)N1CC=C(c2ccccc2)CC1)c1ccccc1 (configuration not stated),-0.82,2
NC(Cc1cc(O)c(O)cc1O)C(=O)O (configuration not stated),20*,/
C=CCOc1ccc(C2SCC(=O)Nc3c2c(C)nn3-c2nc(C)cc(C)n2)cc1OC (configuration not stated),-2.2,1.1
Fc1ccc(CNCCc2c[nH]c3ccccc23)cc1F,16*,-0.12
Cc1nn(-c2ccccc2)c2c1C(c1cccc(Br)c1)SCC(=O)N2 (configuration not stated),-1.6,4.2
COc1cc2c(cc1OC)-c1c(OC)c(OC)cc3c1C(C2)N(C)CC3 (configuration not stated),-6.7,6.3*
Cc1o[nH]c(=O)c1CC(N)C(=O)O (configuration not stated),-1.1,/
CN(C)[C@@H]1C(=O)C(C(N)=O)=C(O)[C@@]2(O)C(=O)C3=C(O)c4c(O)ccc(Cl)c4[C@@](C)(O)[C@H]3C[C@@H]12,/,12*
Cc1cc(C)c(C2=NCCNC(C(F)(F)F)=C2)c(=O)[nH]1,-1.8,1.6
c1coc(CNCCc2c[nH]c3ccccc23)c1,14*,-0.14
Cc1nn(-c2ccccc2)c2c1C(c1ccc(OC(C)C)cc1)SCC(=O)N2 (configuration not stated),-0.35,/
NCCc1c[nH]c2ccccc12,-0.02,0.19
c1ccc2cc(CNCCc3c[nH]c4ccccc34)ccc2c1,-1.4,/
NCCc1cc(O)c(O)cc1O,/,29*
Cc1nn(-c2nc3ccccc3s2)c2c1C(c1ccc(O)c(O)c1)SCC(=O)N2 (configuration not stated),-1.9,6.5*
COc1ccc(C2C3C(=NN2C(C)=O)C2CCN3CC2)cc1OC (configuration not stated),-0.94,1.9
